Hits are enriched below; roughly 2.9% of the tested compounds scored in any of these assays.
TSG101-PTAP inh: blocks PTAP/TSG101 interaction to inhibit HIV-1 budding; Q99816; Fluorescence polarization, FITC-PTAP peptide / Tsg101 binding; Potency, µM (top dose mostly 115 µM), for inactives: top-dose activity change, negative = inhibition, actives largely listed as inhibitors; 340,000 tested, under 10 active; AID 493005; active = well fitted inhibition curve with a large enough effect in the main read-out, with a control signal flat, not every such curve was filed as active; inconclusive = small, poorly fitted or top-dose-only effect, or effect the other way, or a change in a side signal; inactive = no such curve, though single readings can be large or run the other way; also: potency is read from the fitted curve at half-maximal effect; % of control where 0% means no effect
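FP read-out: FITC-PTAP peptide, 50 nM final, binding Tsg101 binding domain, 10 uM final; 20 min, r.t.; 10 mM HEPES pH 7.5, 0.15 M NaCl, 0.01% Tween 20, 3 mM EDTA, 0.1 mM TCEP.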
Rango-impB inh: inhibitors of Rango-importin beta complex formation; Q14974; Rango CFP/YFP FRET sensor + importin beta, 45 min; Potency, µM (doses to about 92.2 µM), without a hit: top-dose inhibition of complex formation; 0.031% of 340,000 active;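 also: potency is read from the fitted curve at half-maximal effect; 0% = DMSO wells and 100% = buffer wells lacking importin beta; nearly all actives have a fitted effect of over 15% in size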
Target sequence (Q14974 whole entry, looked up): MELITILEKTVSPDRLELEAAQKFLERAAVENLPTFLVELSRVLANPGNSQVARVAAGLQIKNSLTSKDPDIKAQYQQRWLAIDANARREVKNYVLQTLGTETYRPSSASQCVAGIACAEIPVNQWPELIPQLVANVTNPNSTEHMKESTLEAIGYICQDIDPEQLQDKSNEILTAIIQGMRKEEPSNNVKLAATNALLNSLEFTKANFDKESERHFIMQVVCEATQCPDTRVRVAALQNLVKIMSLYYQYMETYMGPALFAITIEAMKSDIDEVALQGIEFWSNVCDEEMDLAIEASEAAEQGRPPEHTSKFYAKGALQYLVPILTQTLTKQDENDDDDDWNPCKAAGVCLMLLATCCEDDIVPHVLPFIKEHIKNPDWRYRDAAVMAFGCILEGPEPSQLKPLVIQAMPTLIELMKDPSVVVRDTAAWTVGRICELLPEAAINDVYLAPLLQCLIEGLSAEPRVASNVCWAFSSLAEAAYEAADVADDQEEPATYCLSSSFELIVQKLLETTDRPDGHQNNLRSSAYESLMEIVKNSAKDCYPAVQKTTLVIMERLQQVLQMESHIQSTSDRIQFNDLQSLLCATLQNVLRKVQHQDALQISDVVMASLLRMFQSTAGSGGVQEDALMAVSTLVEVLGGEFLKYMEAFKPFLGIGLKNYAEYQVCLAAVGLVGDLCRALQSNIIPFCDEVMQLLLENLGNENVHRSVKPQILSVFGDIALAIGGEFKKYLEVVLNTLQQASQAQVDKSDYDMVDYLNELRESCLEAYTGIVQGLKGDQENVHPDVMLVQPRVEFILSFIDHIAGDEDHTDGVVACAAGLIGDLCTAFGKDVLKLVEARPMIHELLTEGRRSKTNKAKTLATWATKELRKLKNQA
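FRET biosensor Rango (snurportin 1 IBB between N-terminal EYFP and C-terminal Cerulean), 50 nM in PBS/1 mM DTT/0.02% Tween-20/0.1% BSA, preincubated 5 min RT with compound; 0.125 microM importin beta added, 45 min RT, CFP/YFP FRET ratio read.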
DRD3 antagonist: antagonists of human D3 dopamine receptor; D3R cells, DiscoveRx beta-arrestin luminescence, antagonist mode; stronger effect = lower value; max response, negative = inhibition, %; 2.5% of 360,000 active; AID 652054; in the data active = max response below about -50%; inconclusive = no clear call, values can overlap the other calls; also: % is scaled to controls: 0 for no effect and ±100 for the full control effect
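Cells plated overnight at 1500 cells/well, then exposed to library compounds with dopamine controls for 90 minutes at 37 degrees C. DiscoveRx reagent added for 30–60 minutes at room temperature; luminescence read, quantitative HTS format.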
Mm-Cpn inhibitor: inhibitors of Methanococcus maripaludis chaperonin TRiC (MmCpn); 0.031% of 330,000 active; Potency, µM (top dose mostly 76.9 µM), without a hit: at the top dose activity, negative = inhibition, usual class: inhibitors; purified Mm-Cpn ATPase, ADP Transcreener TR-FRET; active = well fitted inhibition curve with a large enough effect; inconclusive = small, poorly fitted or top-dose-only effect; also: potency is read from the fitted curve at half-maximal effect; % is scaled to controls: 0 for no effect and ±100 for the full control effect; nearly all actives have a fitted effect of over 80% in size
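TR-FRET (320 nm excitation; 590 and 665 nm emission) reports ADP made from 10 uM ATP by 25 nM enzyme; compounds were preincubated 10 min, reaction run 30 min, both at 37°C.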
D3 ag: D3 dopamine receptor (human) agonism; 0.58% of 410,000 active; max activation, %; D3R DiscoveRx beta-arrestin cells, luminescence, 90 min; P35462; in the data active = max activation above about 30%; also: 0% is about no effect
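Agonist-mode cell screen: cells plated at 1500/well and incubated overnight at 37 °C, then exposed to library compounds for 90 min at 37 °C. Detection reagent was added for 30–60 min at room temperature, and luminescence was read.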
Rango release inh: inhibition of RanGTP-driven Rango-importin beta dissociation; Potency, µM (series often up to 46.1 µM), for inactives: at the highest dose activity change, negative = inhibition; O95149+P62826; 0.071% of 340,000 active; Biochemical FRET Rango-importin beta, RanGTP-induced dissociation; AID 540253; also: potency is read from the fitted curve at half-maximal effect; % of control where 0% means no effect; nearly all actives have a fitted effect of over 45% in size
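Quantitative HTS using a FRET biosensor: 0.1 uM Rango, 0.25 uM importin beta, 0.6 uM Ran, 2 mM GTP, 0.2 uM RCC1 final, PBS with DTT, Tween-20 and BSA. Post-read taken 45 min after Ran addition.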
An asterisk follows results filed as active; ? = inconclusive; . = no result shown; [ ] = dose if it differs, or a comment. Unless noted, calls follow the shape of the full dose curve.

SMILES	TSG101-PTAP inh	Rango-impB inh	DRD3 antagonist	Mm-Cpn inhibitor	D3 ag	Rango release inh
O=C(O)Cn1cc(CN2CCOCC2)c2ccccc21	-4%	-1%	0	1%	1	-9%
O=C(Nc1ccon1)c1ccc(OC2CCCC2)cc1	-2%	2%	?	1%	-20	-1%
O=C(Nc1sc2c(c1C(=O)NCc1ccco1)CCCC2)c1cc(=O)c2cc(Cl)ccc2o1	.	.	.	.	9	.
Cc1nn(-c2ccccc2)c(C)c1NC(=O)COC(=O)Cc1cccc(C(F)(F)F)c1	-1%	3%	8	1%	3	17%
COc1ccc(CN2C(=O)C(C)Nc3ncnc(N4CCOCC4)c32)cc1 (stereo unspecified)	0%	-3%	-1	1%	-5	4%
CC1(Oc2cccc(F)c2)CCN(Cc2ccc(-c3ccccn3)cc2)C1 (stereo unspecified)	.	.	-67*	.	-27	.
COc1cccc(Cn2c(CNC(=O)CCc3ccccc3)nc3cccnc32)c1	.	.	.	.	-3	.
Cc1ccc(N2CCN(c3nc4ccc(C)cc4n4nnnc34)CC2)c(C)c1	.	.	.	.	7	.
O=C(Cn1c(=O)c2ccccc2n(CC(=O)Nc2ccc(Cl)cc2)c1=O)NCCc1ccccc1	.	.	.	.	-14	.
COc1ccc(NC(=O)c2ccc3c(c2)c(C)c(C)n3Cc2ccc(F)cc2)c(OC)c1	.	.	.	.	0	.
O=P(O)(O)OC[C@H]1O[C@](O)(COP(=O)(O)O)[C@@H](O)[C@@H]1O	.	.	.	.	-17	.
O=C(CN1CCC(C(=O)c2ccc(Cl)cc2)CC1)Nc1ccc2c(c1)OCCO2	-4%	0%	-76*	-2%	-27	2%
COC(=O)[C@]1(Cc2ccccc2)N[C@H](CN(C)C(C)=O)[C@@H]2C(=O)N(Cc3ccccc3)C(=O)[C@@H]21	0%	0%	-53*	0%	-33	0%
CCOc1ccc(CCNC(=O)Cn2nc(C)n3c(cc4occc43)c2=O)cc1OCC	.	.	.	.	-11	.
Cc1ccc(-n2nc(C(=O)Nc3ccc(C)c(F)c3)c3c4ccccc4n(C)c3c2=O)cc1	.	.	.	.	-6	.
CC1CN(c2ncnc3c2c(-c2ccccc2)cn3-c2ccc(F)cc2)CC(C)O1 (stereo unspecified)	0%	-3%	-92*	1%	-35	0%
CC(=O)N1CCc2cc(S(=O)(=O)NCCN3CCC(C)CC3)ccc21	-3%	0%	-58*	0%	2	-11%
CCCc1cc(=O)oc2c3c(cc(OCC(=O)NCCN4CCOCC4)c12)OC(C)(C)CC3	3%	2%	-56*	-12%	-48	3%
Cc1ccc(C)c(N2CCN(C(=O)CCc3nnc4n(CC(C)C)c(=O)c5ccccc5n34)CC2)c1	.	.	.	.	7	.
OC(COc1ccc(F)cc1Cl)CN1CCC(Cc2ccccc2)CC1 (stereo unspecified)	-1%	0%	-79*	0%	-20	0%
COc1ccccc1NC(=O)Cn1nnc(-c2ccccc2NC(=O)c2cnccn2)n1	0%	2%	-2	-2%	4	0%
COc1ccc2oc(-c3ccc(NC(=O)c4ccc(N5CCOCC5)c([N+](=O)[O-])c4)cc3)nc2c1	-2%	0%	82	1%	54*	6%
Cc1ccc(NC(=O)NCC2CCN(Cc3cccc(Cl)c3)CC2)cc1Cl	1%	?	-51*	0%	-24	1%
COc1ccc(/C=N/Nc2ncc(-c3ccccc3)cn2)c(OC)c1	-10%	-1%	-16	0%	-6	-7%
Oc1ccc(CCNc2ncnc3ccc(Cl)cc23)cc1	2%	-5%	51	1%	52*	1%
SMILES	TSG101-PTAP inh	Rango-impB inh	DRD3 antagonist	Mm-Cpn inhibitor	D3 ag	Rango release inh
Cc1ccc(C(=S)N2CCN(Cc3ccccc3)CC2)s1	-1%	-2%	-69*	-2%	-10	9%
COc1ccc(/C(N)=N/OC(=O)CCCN2C(=O)c3ccccc3C2=O)cc1OC	-11%	0%	-8	-8%	41*	0%
CCN1CCC[C@H]1CNC(=O)c1c(O)c(Cl)cc(Cl)c1OC	3%	-5%	-117*	1%	-94	7%
COc1ccccc1Cc1c(-c2ccco2)nc2cc(C)c(Br)c(C)n12	.	.	-107*	.	-16	.
CCN(CC)S(=O)(=O)c1ccc2nc(NC(=O)c3cccs3)sc2c1	0%	-4%	-56*	-12%	-7	-6%
Cc1ccc(/C=N/NC(=O)CSc2nc3ccccc3s2)o1	-6%	3%	-8	1%	-4	7%
CCN(CC)CCOC(=O)c1ccc(N)cc1Cl	.	.	.	.	-9	.
CC1CCN(CCCC(=O)c2ccc(F)cc2)CC1	.	.	.	.	-21	.
CC(=O)N(C)C1=C(N2CCOCC2)C(=O)c2ccccc2C1=O	-3%	4%	-57*	-3%	-33	-5%
COc1cc(C#Cc2c(-c3cncn3C)n(C)c3ccc(-c4ccc(CN5CCOCC5)cc4)cc23)cc(OC)c1	-2%	?	132	-10%	57*	?
COC(=O)c1c(NC(=O)C2CCCCC2)sc2c1CCN(C(C)C)C2	-1%	?	?	0%	-11	1%
CN1CCc2c(sc(NC(=O)Cc3ccc(F)cc3)c2C(N)=O)C1	-5%	-14%	-51*	3%	-3	?
Cc1cc(OCC(=O)Nc2cc(-c3nc4ccccc4[nH]3)ccc2C)ccc1Cl	.	.	.	.	19	.
Cc1ccc(NC(=O)Cn2cc(C(=O)c3cccs3)c3ccccc32)cc1C	.	.	.	.	8	.
COc1cc(Cl)cc2c1Sc1ccccc1/C2=C/CCN(C)C	-6%	-2%	-77*	-7%[15.4 µM]	1	-12%
O=[N+]([O-])c1cccc(OCCCN2CCC(Cc3ccccc3)CC2)c1	-2%	-1%	-101*	.	-21	-9%
CC(C)(C)OC(=O)NCCCC[C@H](NC(=O)c1nc[nH]c1C(=O)N1CCc2ccccc2C1)C(=O)OC(C)(C)C	0%	?	17	-2%	0	-16%
Cc1ccc(C)c(OCCn2c(C3CC(=O)N(Cc4ccc(F)cc4)C3)nc3ccccc32)c1 (stereo unspecified)	.	.	.	.	-15	.
O=C(COc1ccc(F)cc1Br)NCC1(N2CCOCC2)CCCCC1	-8%	-1%	-8	-8%	5	18%
O=C1N[C@H](Cc2ccccc2)COC(=O)[C@H](Cc2ccc(F)cc2)C/C=C\C[C@@H]1CC(=O)N(CCO)Cc1ccccc1	.	-1%	-57*	2%	-40	14%
Cc1ccc(SCC(=O)Nc2ccc(N3CCN(C)CC3)c(F)c2)c(C)c1	-8%	-4%	-98*	0%	-3	1%
O=C(Nn1c(O)c(C=C2N=c3ccccc3=N2)sc1=S)c1ccc(Cl)cc1	-11%	2%	-19	-1%	11	-7%
CCOC(=O)N1CCN(C(=O)c2oc3ccc(S(=O)(=O)N4CCCCC4)cc3c2C)CC1	-4%	0%	18	-1%	44*	0%
COc1ccc(NC(=O)C2CCN(c3cc(-c4ccccc4)nc4ncnn34)CC2)cc1OC	-12%	-1%	36	1%	55*	19%
CC(=O)c1cccc(NC(=O)C2CCCN(c3nnc(-n4cccc4)s3)C2)c1 (stereo unspecified)	.	.	.	.	-3	.
CNC[C@@H]1Oc2ccc(NC(=O)Nc3c(C)noc3C)cc2CC(=O)N([C@H](C)CO)C[C@H]1C	-9%	?	12	1%	1	14%
COc1ccc(C(Nc2cc(C)ccn2)c2ccc3ccc(C)nc3c2O)cc1 (stereo unspecified)	-1%	0%	-77*	2%	-35	-18%

Source: PubChem BioAssay
